This is part of a sample that, as a whole, favours compounds with a hit. Of some 83,000 tested, about 20% had one in any assay.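 Single-dose data. Exposure time 48 hours. Values below 10 considered active.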 Unmarked numbers belong to inactive results. Activity calls are given as the source filed them.
Each molecule was assayed on MDA-MB-468 breast (assay: NCI-60 one-dose screen, 48 h (100 = growth as untreated, 0 = no growth, -100 = all killed)). Details: 10 µM unless noted.

Q: How did the growth turn out when Cc1cc(O)cc2c1[C@H]1CC[C@]3(C)[C@@H](O)CC[C@H]3[C@@H]1C=C2 was run?
A: 96.8%

Q: How did the growth turn out when COc1ccc(-c2cnc3ccnn3c2-c2cc(OC)c(OC)c(OC)c2)cc1 was run?
A: 2.83% (active)

Q: Which growth does the source give for COc1cc2oc(-c3cccc(NC(=O)c4cc(NC(=O)[C@H](C)NC(=O)OC(C)(C)C)ccc4C)c3)cc(=O)c2c(OC)c1OC here?
A: 84.3%

Q: For CCN(CC)CCCNCCCNc1cc(OC)cc2cccnc12, which growth is on record?
A: -10.4% (active)
